Active and inactive are the calls of the source. Unless noted, the rule behind the calls is not given here.
Key:
[1] = HepG2 liver cancer cell viability effects, profiling panel, resazurin fluorescence, 24 h, PK04 Diversity Set (AID 1172); settings: higher = more signal; note: test concentration not given here
[2] = basal S. cerevisiae growth modulation, no modifier, primary screen, OD600, strain BY4716, 24 h, basal condition (AID 1173); settings: OD600, 24 h, higher = more signal, called active from +8 up or from −8 down
[3] = MM1S myeloma cell viability, profiling panel, resazurin fluorescence, basal, 24 h, PK04 Diversity Set (AID 1174); settings: higher = more signal, called active from +8 up or from −8 down;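 note: MM1S multiple myeloma cell line; test concentration not given here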
[4] = molecular target: Dihydroorotate dehydrogenase (quinone), mitochondrial (Plasmodium falciparum (isolate 3D7)) (UniProt Q08210); experiment: PfDHODH enzyme inhibitors, primary screen, biochemical, C-terminal His tag, absorbance 600 nm (AID 1175); settings: DCIP absorbance 600 nm, higher = more signal, called active from +8 up or from −8 down;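 note: recombinant parasite enzyme with a five histidine tag at its C terminus; test concentration not given here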
[5] = P. aeruginosa biofilm formation inhibitors, primary screen, strain PAO1, LB-PBS medium, absorbance 600 nm (AID 1176); note: test concentration not given here; settings: P. aeruginosa PAO1 growth/biofilm, A600, 12 h; higher = more signal
[6] = S. cerevisiae RM11-1a growth modifiers, primary screen, strain RM11-1a, OD600, basal, 24 h (AID 1177); settings: OD600, 24 h, higher = more signal, called active from +8 up or from −8 down;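 note: cultures grown under basal conditions with no added stressor; test concentration not given here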
[7] = E. coli acrAB mutant growth effects, primary screen, E. coli filamentation inducers, strain DRC39, OD650, 24 h (AID 1178); settings: higher = more signal, called active from +8 up or from −8 down;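 note: growth measured as culture turbidity by optical density at 650 nm; test concentration not given here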
[8] = E. coli acrAB mutant growth effects, primary screen, E. coli filamentation inducers, strain DRC39, OD650, 48 h (AID 1179);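 note: screen aims at cell division blockers that make cells filament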; settings: E. coli DRC39 delta-acrAB growth, higher = more signal, called active from +8 up or from −8 down
[9] = RPMI8226 myeloma cell viability, profiling panel, resazurin fluorescence, basal, 24 h, PK04 Diversity Set (AID 1180); settings: higher = more signal;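 note: RPMI8826 multiple myeloma cell line at 5000 cells per well; test concentration not given here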
[10] = molecular target: E3 ubiquitin-protein ligase XIAP (Homo sapiens) (UniProt P98170); experiment: XIAP binders, primary screen, biophysical, small-molecule microarray, fluorescence 635 nm (AID 1181); settings: small-molecule microarray binding, higher = more signal;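 note: score merges 667 nm emission and signal to noise over triplicate slides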
Sequence of E3 ubiquitin-protein ligase XIAP (Homo sapiens) (P98170 whole entry, looked up): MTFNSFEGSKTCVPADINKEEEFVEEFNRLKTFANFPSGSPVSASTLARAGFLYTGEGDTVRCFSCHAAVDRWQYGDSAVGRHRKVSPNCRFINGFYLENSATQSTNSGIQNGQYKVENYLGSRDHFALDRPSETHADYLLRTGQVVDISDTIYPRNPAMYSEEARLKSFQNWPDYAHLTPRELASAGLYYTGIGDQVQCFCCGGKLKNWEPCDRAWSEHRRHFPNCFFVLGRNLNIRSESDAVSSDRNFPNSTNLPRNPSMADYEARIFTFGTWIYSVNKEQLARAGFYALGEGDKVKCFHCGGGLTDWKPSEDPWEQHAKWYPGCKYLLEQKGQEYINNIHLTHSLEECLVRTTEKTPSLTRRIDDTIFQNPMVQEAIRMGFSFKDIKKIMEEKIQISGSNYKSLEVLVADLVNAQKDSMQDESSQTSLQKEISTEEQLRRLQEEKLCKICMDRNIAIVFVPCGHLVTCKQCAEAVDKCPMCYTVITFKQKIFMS

Sequence of Dihydroorotate dehydrogenase (quinone), mitochondrial (Plasmodium falciparum (isolate 3D7)) (Q08210 whole entry, looked up): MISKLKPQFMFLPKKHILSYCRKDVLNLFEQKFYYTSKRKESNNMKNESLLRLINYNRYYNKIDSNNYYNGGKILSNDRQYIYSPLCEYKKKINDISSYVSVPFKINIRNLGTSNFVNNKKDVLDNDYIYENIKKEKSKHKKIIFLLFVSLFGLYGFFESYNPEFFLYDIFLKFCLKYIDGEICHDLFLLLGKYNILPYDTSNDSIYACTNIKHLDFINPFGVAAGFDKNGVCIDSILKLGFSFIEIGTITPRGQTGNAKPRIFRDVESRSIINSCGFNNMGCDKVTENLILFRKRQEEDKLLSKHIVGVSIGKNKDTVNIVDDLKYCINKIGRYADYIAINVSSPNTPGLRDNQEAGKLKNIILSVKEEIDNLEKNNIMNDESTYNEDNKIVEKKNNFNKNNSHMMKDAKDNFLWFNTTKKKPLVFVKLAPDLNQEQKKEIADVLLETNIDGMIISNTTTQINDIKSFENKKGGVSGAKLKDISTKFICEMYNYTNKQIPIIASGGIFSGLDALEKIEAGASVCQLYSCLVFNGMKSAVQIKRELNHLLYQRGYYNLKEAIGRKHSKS

SMILES	z-score [1]	z-score [2]	z-score [3]	composite z-score [4]	z-score [5]	z-score [6]	z-score [7]	z-score [8]	z-score [9]	composite z-score [10]
Cc1c(NC(=O)/C(C#N)=C/c2ccccc2Cl)c(=O)n(-c2ccccc2)n1C	0.294	-1.08 (inactive)	0.242 (inactive)	-1.73 (inactive)	0.543 (inactive)	-0.688 (inactive)	1.17 (inactive)	1.36 (inactive)	0.0753	0.197
CC(C)CNC(=O)[C@@]1(c2ccc([N+](=O)[O-])cc2)CC(=O)N(C2CCCCC2)[C@@H]1c1ccc(CO)cc1	0.0751	-1.68 (inactive)	1.17 (inactive)	-0.0682 (inactive)	-0.301 (inactive)	-0.377 (inactive)	0.637 (inactive)	0.0367 (inactive)	1.12	0.14
O=C1c2ccccc2[C@](Cc2ccccc2I)(C(=O)NC2CC2)[C@H](c2ccc(CO)cc2)N1Cc1ccccc1C(F)(F)F	-0.113	-0.637 (inactive)	0.762 (inactive)	0.129 (inactive)	0.842 (inactive)	0.108 (inactive)	0.169 (inactive)	-0.707 (inactive)	0.154	0.125
CCCCC(=C=CC[C@H](O)c1ccc(OCCO)cc1)C[C@H](O)c1cc(Cl)cc(Cl)c1O	0.984	-4.58 (inactive)	0.437 (inactive)	-1.74 (inactive)	0.579 (inactive)	-0.674 (inactive)	0.947 (inactive)	0.514 (inactive)	1.36	-0.0773
[N-]=[N+]=NCc1ccccc1[C@@H]1OC(c2ccc(OCCCO)cc2)=N[C@]1(Cc1ccccc1)C(=O)NCCN1CCOCC1	-0.195	-0.559 (inactive)	0.162 (inactive)	1.16 (inactive)	-0.279 (inactive)	1.89 (inactive)	2.23 (inactive)	0.528 (inactive)	-0.0015	-0.0125
COCCCNC(=O)[C@@]1(Sc2ccc(C)cc2)CC(=O)N(Cc2ccccc2Cl)[C@@H]1c1ccc(CO)cc1I	0.0727	-3.06 (inactive)	-3.21 (inactive)	-2.66 (inactive)	0.242 (inactive)	-1.07 (inactive)	0.0085 (inactive)	-0.0682 (inactive)	-2.38	-0.138
COc1cc(CO)cc(I)c1O[C@H]1C=C(C(=O)NCCO)C[C@@H](NCC2CCCCC2)[C@@H]1O	0.361	-0.964 (inactive)	-0.221 (inactive)	-0.257 (inactive)	-0.107 (inactive)	-0.489 (inactive)	1.45 (inactive)	0.866 (inactive)	0.428	0.0831
CC(=O)N1CC(C(O)C2C=CC3C(=O)NC(=O)C3N2Nc2ccc(Cl)cc2Cl)c2ccccc21 (stereo not given)	-1.59	-2.62 (inactive)	-0.731 (inactive)	0.905 (inactive)	1.28 (inactive)	1.82 (inactive)	-0.306 (inactive)	-0.547 (inactive)	-0.94	0.277
Cc1ccccc1C(O)C1C=CC2C(=O)NC(=O)C2N1Nc1ccc(Cl)cc1Cl (stereo not given)	-2.17	-9.05 (active)	-1.03 (inactive)	0.107 (inactive)	1.15 (inactive)	0.251 (inactive)	-0.511 (inactive)	-0.963 (inactive)	-1.25	2.02
CN(C)CCCC[C@@H]1NC(=O)[C@@H]2C[C@H](C(=O)O)[C@H](c3cccc(OCCO)c3)N2C1=O	-0.0398	-0.79 (inactive)	0.472 (inactive)	-0.126 (inactive)	0.808 (inactive)	-0.547 (inactive)	-0.175 (inactive)	0.494 (inactive)	0.259	-0.0398
O=C1C[C@@](C(=O)NCC(F)(F)F)(c2ccc([N+](=O)[O-])cc2)[C@@H](c2ccc(CO)cc2)N1CC12CC3CC(CC(C3)C1)C2	-1.85	0.188 (inactive)	-1.4 (inactive)	0.042 (inactive)	0.36 (inactive)	0.419 (inactive)	-0.229 (inactive)	-0.684 (inactive)	-2.92	0.144
C=C(COC)/C(=C/C[C@@H](OC(=O)c1ccncc1)c1ccccc1OCCO)c1cc(C(=O)OC)ccc1OC	0.106	-1.35 (inactive)	-1.03 (inactive)	-4 (inactive)	0.825 (inactive)	0.0248 (inactive)	0.404 (inactive)	0.32 (inactive)	-1.35	-0.211
Cc1ccc(F)cc1S(=O)(=O)N[C@@H]1CCN(Cc2cccc3[nH]ccc23)C1	-0.921	-2.03 (inactive)	-0.182 (inactive)	0.31 (inactive)	0.343 (inactive)	-0.367 (inactive)	-0.429 (inactive)	-1.32 (inactive)	-0.504	-0.02
O=c1cccc(-c2ccco2)o1	-0.675	-0.216 (inactive)	0.0232 (inactive)	-1.85 (inactive)	0.092 (inactive)	-0.231 (inactive)	-0.644 (inactive)	-0.338 (inactive)	-0.258	-0.179
C=CCNC(=O)[C@@H]1[C@H]2C(=O)O[C@H](c3ccccc3)[C@H](c3ccccc3)N2[C@H](c2ccc(OCCO)cc2)[C@@]12C(=O)N(C(=O)OCCOC)c1ccc(C#CCCO)cc12	0.266	-0.153 (inactive)	0.423 (inactive)	-0.767 (inactive)	2.16 (inactive)	1.55 (inactive)	0.756 (inactive)	0.298 (inactive)	1.04	-0.0161
C=CCN1C(=O)[C@]2(O[C@H](CCO)[C@@H]([Si](C)(C)c3ccc(OC)cc3)[C@@H]2C)c2cc(NC(=O)c3ccc(OC)cc3)ccc21	-4.24	-1.07 (inactive)	-4.56 (inactive)	-0.224 (inactive)	1.98 (inactive)	2.23 (inactive)	0.626 (inactive)	-0.723 (inactive)	-6.22	0.401
COc1ccc([Si](C)(C)[C@H]2[C@H](CCO)O[C@@]3(C(=O)N(Cc4ccc(N5C(=O)c6ccccc6Oc6ccccc65)cc4)c4ccccc43)[C@@H]2C)cc1	-1.49	0.884 (inactive)	-3.52 (inactive)	0.198 (inactive)	2.72 (inactive)	4.11 (inactive)	1.78 (inactive)	0.987 (inactive)	-3.67	-0.115
O=C1C[C@@](C(=O)NCc2ccccc2)(c2ccc([N+](=O)[O-])cc2)[C@@H](c2ccc(CO)cc2I)N1CC12CC3CC(CC(C3)C1)C2	-1.28	-0.787 (inactive)	-1.73 (inactive)	-0.0036 (inactive)	0.593 (inactive)	-0.229 (inactive)	0.0207 (inactive)	0.348 (inactive)	-2.62	-0.227
COc1ccc([Si](C)(C)[C@H]2[C@H](CC(=O)N3CCC[C@H]3CO)O[C@@]3(C(=O)N(Cc4ccc(N5CCC5=O)cc4)c4ccccc43)[C@@H]2C)cc1	-1.39	-0.942 (inactive)	-1.7 (inactive)	-5.46 (inactive)	1 (inactive)	0.194 (inactive)	-1.17 (inactive)	-1.29 (inactive)	-0.944	-0.0339
COCCOC(=O)N1C(=O)[C@@]2(c3ccccc31)[C@H](c1ccccc1OCCO)N1[C@H](c3ccccc3)[C@H](c3ccccc3)OC(=O)[C@H]1[C@@H]2C(N)=O	-0.704	1.82 (inactive)	-2.78 (inactive)	0.565 (inactive)	2.07 (inactive)	1.98 (inactive)	0.322 (inactive)	-0.528 (inactive)	-4.57	-0.288
O=C1O[C@H](c2ccccc2)[C@H](c2ccccc2)N2[C@H]1[C@@H](C(=O)N1CCCCCCC1)[C@]1(C(=O)Nc3ccc(C#CC4(O)CCCCCC4)cc31)[C@H]2c1ccc(O)cc1	0.114	-0.101 (inactive)	-0.5 (inactive)	0.0579 (inactive)	0.875 (inactive)	0.74 (inactive)	0.799 (inactive)	0.163 (inactive)	0.295	0.322
O=C1O[C@H](c2ccccc2)[C@H](c2ccccc2)N2[C@H]1[C@@H](C(=O)O)[C@]1(C(=O)Nc3ccc(C#CC4(O)CCCCCC4)cc31)[C@H]2c1ccc(O)cc1	0.934	-1.83 (inactive)	1.36 (inactive)	-3.2 (inactive)	0.734 (inactive)	-0.692 (inactive)	0.451 (inactive)	-0.679 (inactive)	-0.0544	-0.248
C=C(COC)C(=O)CC[C@H](OC(C)=O)c1ccc(OCCO)cc1	-0.429	-0.408 (inactive)	-0.267 (inactive)	-0.998 (inactive)	-0.116 (inactive)	-0.83 (inactive)	-0.238 (inactive)	0.53 (inactive)	-0.873	-0.326
CCOC(=O)C1=C[C@@H](C(C)(C)C)N(S(=O)(=O)c2ccc(C)cc2)[C@H]1c1ccc(C)cc1	-0.473	1.01 (inactive)	-0.328 (inactive)	-0.186 (inactive)	0.148 (inactive)	0.526 (inactive)	-0.617 (inactive)	-0.823 (inactive)	-2.18	-0.0017
[N-]=[N+]=Nc1ccccc1C[C@@]1(C(=O)O)N=C(c2ccc(OCCCO)cc2)O[C@@H]1c1ccccc1N=[N+]=[N-]	0.628	-2.04 (inactive)	-0.988 (inactive)	-0.435 (inactive)	0.879 (inactive)	-1.23 (inactive)	-0.258 (inactive)	-0.69 (inactive)	-0.955	-0.0374
C[C@@]12COC[C@]13C=C(Br)[C@H](C2)[C@@]1(CO1)C3=O	0.138	-1.38 (inactive)	-0.0295 (inactive)	-0.658 (inactive)	-0.259 (inactive)	-0.187 (inactive)	-0.651 (inactive)	-0.534 (inactive)	0.219	-0.154
